Results published in PubChem BioAssay (NCATS).
Inconclusive results are not listed. Activity calls are given as the source filed them. The call rests on the fitted dose curve; in most records, active means well fitted curve in the direction sought with a large enough effect; inconclusive means small, poorly fitted or top-dose-only effect, or another doubt; inactive means no such curve, though single readings can be large; an effect the other way counts as inactive or inconclusive.

Assays:
HaCat [1] = experiment: Cytotoxic Profiling of Annotated Libraries Using Quantitative High-Throughput Screening (AID 1296008); details: Five cell lines viability, CellTiter-Glo ATP luminescence, 48-72 h; max response: hits give low values; further: nearly all actives have a fitted effect of over 60% in size
Outline: (§1)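 Cells exposed to compounds for 48 or 72 hr at 37 degrees Celsius. Viability read as ATP-coupled luminescence with CellTiter-Glo after 10 min at room temperature.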

NIH3T3 [2] = experiment: as above; details: Five cell lines viability, CellTiter-Glo ATP luminescence, 48-72 h; max response: hits give low values
Outline: as §1

HACAT [3] = experiment: qHTS assay to identify novel small-molecules to repurpose for Merkel cell carcinoma treatment (AID 1296009); details: MCC and control cell lines, CellTiter-Glo viability, 72 h; at 44.8 µM (top of the series) unless noted; further: nearly all actives have a fitted effect of over 60% in size
Outline: (§2)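 CellTiter-Glo luminescence after 72 hr compound exposure at 37 degree celsius gave cell viability. Libraries NPC and MIPE were run as 8- and 11-point dose responses; RLUs normalized to DMSO (negative) and no-cell (cytotoxicity) controls.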

MCC-13 = experiment: as above; details: MCC and control cell lines, CellTiter-Glo viability, 72 h; series mostly up to 46 µM
Outline: as §2

MCC-26 = experiment: as above; details: MCC and control cell lines, CellTiter-Glo viability, 72 h; series mostly up to 46 µM
Outline: as §2

MKL-1 = experiment: as above; details: MCC and control cell lines, CellTiter-Glo viability, 72 h; series mostly up to 46 µM
Outline: as §2

MKL-2 = experiment: as above; details: MCC and control cell lines, CellTiter-Glo viability, 72 h; series mostly up to 46 µM
Outline: as §2

UISO = experiment: as above; details: MCC and control cell lines, CellTiter-Glo viability, 72 h; series mostly up to 46 µM
Outline: as §2

WaGa = experiment: as above; details: MCC and control cell lines, CellTiter-Glo viability, 72 h; series mostly up to 46 µM
Outline: as §2

C33A = experiment: Primary qHTS to identify gynecologic anti-cancer compounds using libraries of approved drugs and bioactive compounds (AID 1345084); details: Gynecologic cancer cell panel viability, ATPlite luminescence, 48 h; series mostly up to 57.5 µM; further: nearly all actives have a fitted effect of over 55% in size
Outline: (§3)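 ATP-based viability (ATPlite), 1,000 cells/well, 16 h pre-incubation, 48 h compound at 37 C, 5% CO2, 15 min RT before read.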

CAOV3 = experiment: as above; details: Gynecologic cancer cell panel viability, ATPlite luminescence, 48 h; series mostly up to 57.5 µM
Outline: as §3

CASKI = experiment: as above; details: Gynecologic cancer cell panel viability, ATPlite luminescence, 48 h; series mostly up to 57.5 µM
Outline: as §3

Es-2 = experiment: as above; details: Gynecologic cancer cell panel viability, ATPlite luminescence, 48 h; series mostly up to 57.5 µM
Outline: as §3

HeLa = experiment: as above; details: Gynecologic cancer cell panel viability, ATPlite luminescence, 48 h; series mostly up to 57.5 µM
Outline: as §3

Hek293T = experiment: as above; details: Gynecologic cancer cell panel viability, ATPlite luminescence, 48 h, control line for the selectivity index; series mostly up to 57.5 µM
Outline: as §3

JEG-3 = experiment: as above; details: Gynecologic cancer cell panel viability, ATPlite luminescence, 48 h; series mostly up to 57.5 µM
Outline: as §3

OV90 = experiment: as above; details: Gynecologic cancer cell panel viability, ATPlite luminescence, 48 h; series mostly up to 57.5 µM
Outline: as §3

NIH3T3 [4] = experiment: qHTS assay to identify novel small-molecules to repurpose for Merkel cell carcinoma treatment (AID 1296009); details: MCC and control cell lines, CellTiter-Glo viability, 72 h; at 44.8 µM (top of the series) unless noted; further: nearly all actives have a fitted effect of over 60% in size
Outline: as §2
On the % scale 0 is the no-effect control and ±100 the full control effect.

CC(C)(C)c1cc(C=O)cc(C(C)(C)C)c1O
inactive: outcome (HaCat [1]) | max response (NIH3T3 [2]) 1.57% | outcome (HACAT [3]) | Potency (MCC-13) | Potency (MCC-26) | Potency (MKL-1) | Potency (MKL-2) | Potency (UISO) | Potency (WaGa) | Potency (C33A) | Potency (CAOV3) | Potency (CASKI) | Potency (Es-2) | Potency (HeLa) | Potency (Hek293T) | Potency (JEG-3) | Potency (OV90)

CCCCC(CC)CNC(=O)CC(C)OC(=O)CCC(=O)O (configuration not stated)
inactive: outcome (HaCat [1]) | max response (NIH3T3 [2]) -1.58% | outcome (HACAT [3]) | Potency (MCC-13) | Potency (MCC-26) | Potency (MKL-1) | Potency (MKL-2) | Potency (UISO) | Potency (WaGa) | Potency (C33A) | Potency (CAOV3) | Potency (CASKI) | Potency (Es-2) | Potency (HeLa) | Potency (Hek293T) | Potency (JEG-3) | Potency (OV90)

CN(C)CCN(Cc1ccsc1)c1ccccn1
inactive: outcome (HaCat [1]) | outcome (NIH3T3 [2]) | outcome (HACAT [3]) | Potency (MCC-13) | Potency (MCC-26) | Potency (MKL-1) | Potency (MKL-2) | outcome (NIH3T3 [4]) | Potency (UISO) | Potency (WaGa) | Potency (C33A) | Potency (CAOV3) | Potency (CASKI) | Potency (Es-2) | Potency (HeLa) | Potency (Hek293T) | Potency (JEG-3) | Potency (OV90)

CC(=O)N(c1onc(C)c1C)S(=O)(=O)c1ccc(N)cc1
inactive: outcome (HaCat [1]) | max response (NIH3T3 [2]) -5.11% | outcome (HACAT [3]) | Potency (MCC-13) | Potency (MCC-26) | Potency (MKL-1) | Potency (MKL-2) | Potency (UISO) | Potency (WaGa) | Potency (C33A) | Potency (CAOV3) | Potency (CASKI) | Potency (Es-2) | Potency (HeLa) | Potency (Hek293T) | Potency (JEG-3) | Potency (OV90)

CN1CC(=O)N2[C@H](c3ccc4c(c3)OCO4)c3[nH]c4ccccc4c3C[C@@H]2C1=O
inactive: outcome (HaCat [1]) | max response (NIH3T3 [2]) 3.47% | outcome (HACAT [3]) | Potency (MCC-13) | Potency (MCC-26) | Potency (MKL-1) | Potency (MKL-2) | Potency (UISO) | Potency (WaGa) | Potency (C33A) | Potency (CAOV3) | Potency (CASKI) | Potency (Es-2) | Potency (HeLa) | Potency (Hek293T) | Potency (JEG-3) | Potency (OV90)

COCCc1ccccn1
inactive: outcome (HaCat [1]) | outcome (NIH3T3 [2]) | outcome (HACAT [3]) | Potency (MCC-13) | Potency (MCC-26) | Potency (MKL-1) | Potency (MKL-2) | outcome (NIH3T3 [4]) | Potency (UISO) | Potency (WaGa) | Potency (C33A) | Potency (CAOV3) | Potency (CASKI) | Potency (Es-2) | Potency (HeLa) | Potency (Hek293T) | Potency (JEG-3) | Potency (OV90)

Nc1c(I)cc(I)c(C(=O)N(CCC(=O)O)c2ccccc2)c1I
inactive: outcome (HaCat [1]) | max response (NIH3T3 [2]) 0.521% | outcome (HACAT [3]) | Potency (MCC-13) | Potency (MCC-26) | Potency (MKL-1) | Potency (MKL-2) | Potency (UISO) | Potency (WaGa) | Potency (C33A) | Potency (CAOV3) | Potency (CASKI) | Potency (Es-2) | Potency (HeLa) | Potency (Hek293T) | Potency (JEG-3) | Potency (OV90)

CCN(CC)CC(=O)Nc1c(C)cccc1C(=O)OC
inactive: outcome (HaCat [1]) | max response (NIH3T3 [2]) 1.11% | outcome (HACAT [3]) | Potency (MCC-13) | Potency (MCC-26) | Potency (MKL-1) | Potency (MKL-2) | Potency (UISO) | Potency (WaGa) | Potency (C33A) | Potency (CAOV3) | Potency (CASKI) | Potency (Es-2) | Potency (HeLa) | Potency (Hek293T) | Potency (JEG-3) | Potency (OV90)

O=c1[nH]c2ccccc2c(=O)n1CCCl
inactive: outcome (HaCat [1]) | outcome (NIH3T3 [2]) | outcome (HACAT [3]) | Potency (MCC-13) | Potency (MCC-26) | Potency (MKL-1) | Potency (MKL-2) | outcome (NIH3T3 [4]) | Potency (UISO) | Potency (WaGa) | Potency (C33A) | Potency (CAOV3) | Potency (CASKI) | Potency (Es-2) | Potency (Hek293T) | Potency (JEG-3) | Potency (OV90)

O=C(O)c1ccc(OCCN2CCCCC2)cc1
inactive: outcome (HaCat [1]) | max response (NIH3T3 [2]) 1.34% | outcome (HACAT [3]) | Potency (MCC-13) | Potency (MCC-26) | Potency (MKL-1) | Potency (MKL-2) | Potency (UISO) | Potency (WaGa) | Potency (C33A) | Potency (CAOV3) | Potency (CASKI) | Potency (Es-2) | Potency (HeLa) | Potency (Hek293T) | Potency (JEG-3) | Potency (OV90)

C/C=C(/C(=C/C)c1ccc(OC(C)=O)cc1)c1ccc(OC(C)=O)cc1
inactive: outcome (HaCat [1]) | max response (NIH3T3 [2]) -0.599% | outcome (HACAT [3]) | Potency (MCC-13) | Potency (MCC-26) | Potency (MKL-1) | Potency (MKL-2) | Potency (UISO) | Potency (WaGa) | Potency (C33A) | Potency (CAOV3) | Potency (CASKI) | Potency (Es-2) | Potency (HeLa) | Potency (Hek293T) | Potency (JEG-3) | Potency (OV90)

CNC(=O)c1c(I)c(NC(C)=O)c(I)c(C(=O)O)c1I
inactive: outcome (HaCat [1]) | max response (NIH3T3 [2]) 0.318% | outcome (HACAT [3]) | Potency (MCC-13) | Potency (MCC-26) | Potency (MKL-1) | Potency (MKL-2) | Potency (UISO) | Potency (WaGa) | Potency (C33A) | Potency (CAOV3) | Potency (CASKI) | Potency (Es-2) | Potency (HeLa) | Potency (Hek293T) | Potency (JEG-3) | Potency (OV90)

COC(=O)C1=C(C)NC(C)=C(C(=O)OCCc2ccc(N3CCN(C(c4ccccc4)c4ccccc4)CC3)cc2)C1c1cccc([N+](=O)[O-])c1 (configuration not stated)
inactive: outcome (HaCat [1]) | max response (NIH3T3 [2]) -0.486% | outcome (HACAT [3]) | Potency (MCC-13) | Potency (MCC-26) | Potency (MKL-1) | Potency (MKL-2) | Potency (UISO) | Potency (WaGa) | Potency (C33A) | Potency (CAOV3) | Potency (CASKI) | Potency (Es-2) | Potency (HeLa) | Potency (Hek293T) | Potency (JEG-3) | Potency (OV90)

NCC[C@H](O)C(=O)N[C@@H]1C[C@H](N)[C@@H](O[C@H]2O[C@H](CN)[C@@H](O)[C@H](O)[C@@H]2O)[C@H](O)[C@@H]1O[C@H]1O[C@H](CO)[C@@H](O)[C@H](N)[C@@H]1O
inactive: outcome (HaCat [1]) | max response (NIH3T3 [2]) -2.83% | outcome (HACAT [3]) inactive [at 0.588 µM] | activity change, negative = cytotoxicity (MCC-13) 1.29% [at 0.597 µM] | activity change, negative = cytotoxicity (MCC-26) 13.8% [at 0.597 µM] | activity change, negative = cytotoxicity (MKL-1) 9.09% [at 0.597 µM] | activity change, negative = cytotoxicity (MKL-2) 22.5% [at 0.597 µM] | activity change, negative = cytotoxicity (UISO) 23.5% [at 0.597 µM] | activity change, negative = cytotoxicity (WaGa) 23.2% [at 0.597 µM] | activity change, negative = cytotoxicity (C33A) 13.2% [at 0.462 µM] | activity change, negative = cytotoxicity (CAOV3) 10.2% [at 0.462 µM] | activity change, negative = cytotoxicity (CASKI) 11.8% [at 0.462 µM] | activity change, negative = cytotoxicity (Es-2) -2.07% [at 0.462 µM] | activity change, negative = cytotoxicity (HeLa) 16.7% [at 0.462 µM] | activity change, negative = cytotoxicity (Hek293T) 1.79% [at 0.462 µM] | activity change, negative = cytotoxicity (JEG-3) 1.19% [at 0.462 µM] | activity change, negative = cytotoxicity (OV90) -0.567% [at 0.462 µM]

Nc1ccc([N+](=O)[O-])c(C(F)(F)F)c1
inactive: outcome (HaCat [1]) | max response (NIH3T3 [2]) 0.447% | outcome (HACAT [3]) | Potency (MCC-13) | Potency (MCC-26) | Potency (MKL-1) | Potency (MKL-2) | Potency (UISO) | Potency (WaGa) | Potency (C33A) | Potency (CAOV3) | Potency (CASKI) | Potency (Es-2) | Potency (HeLa) | Potency (Hek293T) | Potency (JEG-3) | Potency (OV90)
